CYP2C9 activ – increases human cytochrome P450 2C9 activity | P11712 | recombinant CYP2C9, luciferin-H conversion, luminescence; hits give high values; factor 1 = untreated enzyme, 0 = blocked | activation factor at 5 µM | 1.4% of 96,000 active | AID 1024;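 active = activation factor of 2 or more for CYP2C9 at a 5 µM dose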
CYP2C19 inh – inhibitors of human CYP2C19 | 21% of 96,000 active | P33261 | CYP2C19 Supersomes, luciferin-H EGE luminescence, 30 min | inhibition, % at 5 µM;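 active = CYP2C19 inhibition above a set limit at 5 µM in the primary screen, cut at about 50% in these data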
Target sequence (P33261 whole entry, looked up): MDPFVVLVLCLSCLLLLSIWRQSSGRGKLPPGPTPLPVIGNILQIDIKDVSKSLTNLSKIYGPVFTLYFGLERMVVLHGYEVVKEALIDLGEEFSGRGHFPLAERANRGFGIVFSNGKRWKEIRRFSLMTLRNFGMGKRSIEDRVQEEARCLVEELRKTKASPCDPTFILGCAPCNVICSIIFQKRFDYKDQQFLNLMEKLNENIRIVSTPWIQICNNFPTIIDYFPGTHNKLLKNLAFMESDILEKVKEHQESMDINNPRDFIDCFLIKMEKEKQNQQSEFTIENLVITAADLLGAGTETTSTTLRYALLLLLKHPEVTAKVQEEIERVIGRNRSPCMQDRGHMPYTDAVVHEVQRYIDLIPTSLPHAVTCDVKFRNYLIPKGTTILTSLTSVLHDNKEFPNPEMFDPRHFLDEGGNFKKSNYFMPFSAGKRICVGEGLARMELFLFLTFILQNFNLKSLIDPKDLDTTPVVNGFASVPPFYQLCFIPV
CYP2C19 activ – cytochrome P450 2C19 (human) activation | P33261 | 96,000 tested, under 10 active | activation factor at 5 µM | recombinant CYP2C19, luciferin-H EGE luminescence; hits give high values; 0 = fully inhibited enzyme, 1 = untreated enzyme;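 active = activation factor of at least 2 at 5 µM in the primary screen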
CYP2C9 inhib – inhibitors of human CYP2C9; 20% of 96,000 active; inhibition, % at 5 µM; CYP2C9 Supersomes, luciferin-H conversion, luminescence; P11712;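 active = blocking of liver enzyme CYP2C9 beyond about 50% at 5 µM, limit read from the data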
Measles CPE – protection of cells from measles virus | Measles virus-infected cells, CPE protection, absorbance | protection (pct of control), % at 4 µM | 1.5% of 140,000 active | AID 841; in the data active = protection mostly above about 24%, no sharp cut-off; inactive = mostly below about 26%
Of the large screens only hits and unclear results are named; the others gave an inactive call. An excerpt weighted towards active compounds, which were near 22% of everything screened.

CCCCn1c(CCC(=O)O)nc2c1c(=O)[nH]c(=O)n2CCC	none
CC1(C)Cc2c(ccc3ccccc23)/C(=C/C#N)N1	none
COc1ccc(/C=N/n2c(SC)nnc(C(C)(C)C)c2=O)cc1OC	CYP2C19 inh 71, CYP2C9 inhib 57
COc1cc(OC)c(NC(=S)Nc2cccc(C(C)=O)c2)cc1Cl	CYP2C19 inh 54
CCOC(=O)CSCC(=O)N1N=C(c2cccs2)CC1c1ccc(F)cc1 (configuration not stated)	none (no result: CYP2C9 activ, CYP2C19 inh, CYP2C19 activ, CYP2C9 inhib)
CC1(C)CC2CC(C)(CN2S(=O)(=O)c2ccc(C(=O)Nc3cc(S(=O)(=O)N4CCOCC4)ccc3Cl)cc2)C1 (configuration not stated)	none (no result: CYP2C9 activ, CYP2C19 inh, CYP2C19 activ, CYP2C9 inhib)
Cc1ccc(NC(=S)NN2CCOCC2)c(C)c1	none
CCOc1ccc(OCC)c(NC(=O)C2CCN(S(=O)(=O)c3cnc[nH]3)CC2)c1	CYP2C9 inhib 84
CCCOC(=O)c1cccc(NC(=O)COc2ccc([N+](=O)[O-])cc2)c1	none (no result: CYP2C9 activ, CYP2C19 inh, CYP2C19 activ, CYP2C9 inhib)
CCOC(=O)C1(Nc2nccs2)Sc2ccccc2NC1=O (configuration not stated)	CYP2C19 inh 64
O=C(O)c1ccc(-c2ccco2)n1Cc1ccccc1	CYP2C9 inhib 71.0
Clc1ccc(Cn2ncc3c(NCc4ccccc4)ncnc32)cc1	none
CCn1nnnc1-c1ccc(OC)c(S(=O)(=O)Nc2ccc(C(=O)OC)cc2)c1	none
COCCn1nnnc1C(c1ccccn1)N1CCN(c2cc(C)ccc2C)CC1 (configuration not stated)	CYP2C19 inh 83, CYP2C9 inhib 70
COc1cccc(-c2nc3ccccc3c(=O)o2)c1	none
COc1ccc(C(=O)n2cc(C(=O)c3cc(C)ccc3O)cn2)cc1	none (no result: CYP2C9 activ, CYP2C19 inh, CYP2C19 activ, CYP2C9 inhib)
O=C(Nc1ccc2c3c(cccc13)CC2)c1ccco1	CYP2C9 activ 2
Cc1oc2c(C)c(O)ccc2c(=O)c1-c1ccc2ccccc2n1	none
Cc1cccc(C(=O)NC2CC3CCCC(C2)N3C(=O)NC2CCCCC2)c1 (configuration not stated)	none
Cc1cccc(NC(=S)NNC(=O)CC(C)O)c1C (configuration not stated)	CYP2C9 inhib 61
Cc1ccc2[nH]c(=O)c(CN(CCO)Cc3nnnn3CCc3ccccc3)cc2c1	CYP2C19 inh 71
COc1ccc(C(=O)Nc2ccc3c4c(cccc24)CC3)cc1	CYP2C9 activ 2.2
c1cc(CNc2ccc3c(c2)OCO3)ccn1	CYP2C19 inh 71, CYP2C9 inhib 63
CCC(=NC(C)c1ccccc1)c1c(O)n(C)c(=O)n(C)c1=O (configuration not stated)	CYP2C19 inh 68, CYP2C9 inhib 56
Cc1ccc(C(=O)Nc2nc(=O)n(C(=O)c3ccccc3C)s2)cc1	CYP2C9 inhib 82
COC(=O)c1ccc(Oc2c(C)oc3cc(OCc4cnn(-c5ccccc5)c4)ccc3c2=O)cc1	none
C(=N\Nc1nc2ccccc2s1)/c1ccco1	none
CCNc1nc2c(c(=O)n(Cc3ccccc3)c(=O)n2C)n1Cc1ccccc1	CYP2C19 inh 84.3, CYP2C9 inhib 90.1
CCN(CC(O)CON=C1c2ccccc2-c2ccccc21)S(=O)(=O)c1ccc(C)cc1 (configuration not stated)	none (no result: CYP2C9 activ, CYP2C19 inh, CYP2C19 activ, CYP2C9 inhib)
COc1cccc(N=C2SC(C(=O)Nc3ccc(F)cc3)CC(=O)N2C)c1 (configuration not stated)	CYP2C19 inh 83, CYP2C9 inhib 99
O=C(N=Nc1c(O)[nH]c2ccc(Br)cc12)c1ccccc1-n1cccc1	CYP2C9 inhib 64
O=C(Nc1cc(C(F)(F)F)ccc1N1CCOCC1)c1cccnc1Cl	none
O=C(O)c1ccc2c(c1)ncn2C1CCCCC1	none
CCOC(=O)C(NC(=O)Nc1ccccc1)(OCC)C(F)(F)F (configuration not stated)	CYP2C19 inh 50
Cn1cc(C(=O)c2ccc(Cl)cc2Cl)cc1C(=O)O	none
Cc1ccc(NS(=O)(=O)c2ccc(CCC(=O)N3CCOCC3)cc2)cc1	none
Cc1cc(C)cc(NC(=O)Cn2c(=O)oc3cc(S(=O)(=O)N4CCC(C)CC4)ccc32)c1	none
CCN(CC(O)Cn1c2ccccc2c2ccccc21)S(=O)(=O)c1ccc(F)cc1 (configuration not stated)	CYP2C19 inh 100, CYP2C9 inhib 97
COc1ccc(S(=O)(=O)Cc2ccc(C(=O)NCCCN(C)c3ccccc3)o2)cc1	CYP2C9 inhib 98 (no result: Measles CPE)
CN(c1ccc(C(=O)N2CCCCC2)cc1)S(=O)(=O)c1ccccc1	none
CCN(CC)Cc1ccccc1Sc1ccccc1	none (no result: CYP2C9 activ, CYP2C19 inh, CYP2C19 activ, CYP2C9 inhib)
COc1ccc(C2CC(=O)c3c(C)nc(N4CCN(c5ccccc5)CC4)nc3C2)cc1 (configuration not stated)	none (no result: Measles CPE)
COCc1n[nH]c(=S)n1-c1cccc2ccccc12	none
COc1ccccc1CNC(=O)COC(=O)c1cc(-c2ccco2)nc2ccccc12	CYP2C9 inhib 52
COc1ccccc1C1SCCN1S(C)(=O)=O (configuration not stated)	CYP2C19 inh 57
CCOc1ccc(-c2nc(N)ncc2Oc2cccc(OC)c2)c(O)c1	none
